For 42 sequences, binding signal results are on record in article PMC7819943, “Rice protein-binding microarrays: a tool to detect cis-acting elements near promoter regions in rice”.

Over roughly 68,000 sequences, “fluorescence intensity (a.u.)” has its median near 9,100; the highest 2% begin near 16,000. The list comes from a sample in which the highest values are over-represented; it also holds similar and randomly drawn sequences.

OsWRKY34, sequence (Q0JBA9 entry or part of it): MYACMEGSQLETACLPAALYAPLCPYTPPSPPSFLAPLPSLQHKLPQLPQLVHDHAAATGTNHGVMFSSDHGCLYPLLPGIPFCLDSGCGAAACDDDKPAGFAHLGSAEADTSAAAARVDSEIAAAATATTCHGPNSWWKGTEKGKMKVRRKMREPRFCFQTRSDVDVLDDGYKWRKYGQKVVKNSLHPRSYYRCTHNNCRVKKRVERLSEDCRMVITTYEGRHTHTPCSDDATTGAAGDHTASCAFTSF

The target in the test is OsWRKY34 (Oryza sativa, UniProt Q0JBA9 1-250). The test is described as follows: protein-binding microarray (RPBM); PBS, 2% BSA, 51.3 ng/ul salmon testes DNA, 50 uM zinc acetate, 200 nM TF, 25 C, 1 h; high values mean tight binding. The settings on record: protein: recombinant; tags: N-terminal polyhistidine and DsRed monomer fusion (pET32a); label: CyDye5-dUTP incorporated in the synthesized complementary strand; 3' TTTTT single-stranded linker to array surface; dsDNA, one strand shown. The gist of the method:
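Ni–NTA purification followed expression in E. coli BL21-CodonPlus of transcription factors fused N-terminally to a polyhistidine tag and DsRed. At 200 nM in PBS with 2% BSA, salmon testes DNA and 50 µM zinc acetate, the protein was incubated for 1 h at 25 °C with a custom Agilent array that had been primer-extended with Cy5-dUTP and blocked with 2% BSA. After washing, the array was read on an Axon 4000B scanner. The binding signal is per-feature fluorescence intensity in arbitrary units.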
Turning to “CATTTAAATCGCCATCACTCCGCGCGCTCTCCCATCCATCCGGAGTCACCTAGTGCAG”, the binding signal was 8870 fluorescence intensity (a.u.).

Regarding “ATCCATCTTCTTCTTCTTTCTTTCTTTTCTTCCTCTTCTTCGGAGTCACCTAGTGCAG”, the binding signal is 10400 fluorescence intensity (a.u.).

For the sequence “ATGCCCTGTTACCTGTGTGTGATTTCTTTGTGCTCCATAACGGAGTCACCTAGTGCAG”, the binding signal was 17600 fluorescence intensity (a.u.).

Regarding “ATATTGGTGGGCGCGGATTTTAATAGGTGGGCGGTGGATTCGGAGTCACCTAGTGCAG”, the binding signal is 8430 fluorescence intensity (a.u.).

As for “TCTCCTAAAGATTCATGTTACGTATCTCTTACTTCAACAGCGGAGTCACCTAGTGCAG”, the binding signal is 8710 fluorescence intensity (a.u.).

As for “GAGTTATCCTCACCACCCACCGCTCGTCGCCTCCACTCCGCGGAGTCACCTAGTGCAG”, the binding signal was 8120 fluorescence intensity (a.u.).

On to “CCAATTCGCCATCCGTCTGTCGACCGCATCTTAATATCCGCGGAGTCACCTAGTGCAG”, for which the binding signal is 17400 fluorescence intensity (a.u.).

Turning to “TAACGATTTTTTTTTTGGGAGGGTGGGGATTTTTTTTTTCCGGAGTCACCTAGTGCAG”, the binding signal was 24100 fluorescence intensity (a.u.).

Turning to “GTGAAGTGTGGTTTAAAAATGGTTGCCTGGTCACTTTATCCGGAGTCACCTAGTGCAG”, the binding signal is 9020 fluorescence intensity (a.u.).

Regarding “TTGCTCTCCTCTCTGGATTGATGTGTTCGTTTGGCCATTCCGGAGTCACCTAGTGCAG”, the binding signal is 8940 fluorescence intensity (a.u.).

Consider “CATCCTTCTCCGCGGCCATTTCTTGGAGCAAATCTCATTTCGGAGTCACCTAGTGCAG”, for which the binding signal is 8420 fluorescence intensity (a.u.).

With “GTGGGGCGGTGGCTGCTGCATTGCATTGGGCGGGAGAGATCGGAGTCACCTAGTGCAG”, the binding signal was 17200 fluorescence intensity (a.u.).

Regarding “CACTTCACCTTTTTTGCAAGATGCTACTACTAATTACTAACGGAGTCACCTAGTGCAG”, the binding signal is 10400 fluorescence intensity (a.u.).

As for “CCTCCGTTTCAAAATATTTGACACCGTTGACTTTTTAGTACGGAGTCACCTAGTGCAG”, the binding signal was 14100 fluorescence intensity (a.u.).

Consider “CCCGTGCTCTTTGTAGATTTACTACCTTTGGACTTGACCTCGGAGTCACCTAGTGCAG”, for which the binding signal was 11200 fluorescence intensity (a.u.).

Turning to “CTTCTTCCATCCAACCCATTGCATGGTGTATTTTCCATATCGGAGTCACCTAGTGCAG”, the binding signal was 8320 fluorescence intensity (a.u.).

With “CTCTCAGCCGGTCTATCAATTCCCCTTTCTGATACAATAACGGAGTCACCTAGTGCAG”, the binding signal was 9570 fluorescence intensity (a.u.).

Take “CTAGTTGTGTTTGTTAATTTCTTTCTATACATGGGTTACCCGGAGTCACCTAGTGCAG”: the binding signal is 11700 fluorescence intensity (a.u.).

As to “TTGGGGAGGATTTTTTCTTTTCATTTCATAATTAATTTCCCGGAGTCACCTAGTGCAG”, the binding signal was 11400 fluorescence intensity (a.u.).

Regarding “GCTCTAACACACCTTCATCATGCATGCATATGTGCTATTTCGGAGTCACCTAGTGCAG”, the binding signal is 8080 fluorescence intensity (a.u.).

With “CCGGTGATGTTTTTATTTTTCTTCCGGTTCTTTTTCTCAACGGAGTCACCTAGTGCAG”, the binding signal is 12300 fluorescence intensity (a.u.).

For “GTGTTTTGCAAGGTTGTTTCTTTACCTTATCTATATACATCGGAGTCACCTAGTGCAG”, the binding signal was 9790 fluorescence intensity (a.u.).

As for “GCATAACTAATGGTCTGTTTACTTTGATGGCATTTTCAATCGGAGTCACCTAGTGCAG”, the binding signal is 9570 fluorescence intensity (a.u.).

As to “TTTTATATCCCTCACCGTACGATCCAACGTTCCGATTTCTCGGAGTCACCTAGTGCAG”, the binding signal is 8890 fluorescence intensity (a.u.).

“TCCTACCTACAGCTATAGCTGCGTGCCGGGGTTGGGGCTGCGGAGTCACCTAGTGCAG”: the binding signal was 8750 fluorescence intensity (a.u.).

For “ATTTCTAACTTTTTTTCCCATTGTTTTGTTTGTCTTATTTCGGAGTCACCTAGTGCAG”, the binding signal was 8920 fluorescence intensity (a.u.).

Regarding “ATGGATGGGGATTCATTTGTTTGGTGAGTAGTGGTCGGGTCGGAGTCACCTAGTGCAG”, the binding signal is 9800 fluorescence intensity (a.u.).

On to “GGACCACCCTGCCGCGGACATCACCCATCTCGTCATCTCCCGGAGTCACCTAGTGCAG”, for which the binding signal was 9570 fluorescence intensity (a.u.).

In the case of “GGGTGAAAATGTCTGGTTTTGTGGTTTAAGGGTGTAATTCCGGAGTCACCTAGTGCAG”, the binding signal was 8700 fluorescence intensity (a.u.).

As for “TTGGTGGGTGGCGCGGTGGCCGGACCTGGGGTGGTGGGCGCGGAGTCACCTAGTGCAG”, the binding signal was 15900 fluorescence intensity (a.u.).

As to “GCGTGTGTTCTTGTGCTGGATTGTGGAGTTCTTGATCCCTCGGAGTCACCTAGTGCAG”, the binding signal is 10000 fluorescence intensity (a.u.).

Take “TATCTAAATATTTGACGCCGTTGACTTTTTAAAACATGTTCGGAGTCACCTAGTGCAG”: the binding signal was 30900 fluorescence intensity (a.u.).

Take “CTCTGACCATATATCACGTTCTACGTCCAGGTCAAATCACCGGAGTCACCTAGTGCAG”: the binding signal was 8730 fluorescence intensity (a.u.).

On to “TCCCTAAATATTTGACGCCGTTGACTTTTTTAAACATGTTCGGAGTCACCTAGTGCAG”, for which the binding signal is 26400 fluorescence intensity (a.u.).

On to “CGTCCTTATATAATTGTTTTACTTGGTGATTTCATCTGGTCGGAGTCACCTAGTGCAG”, for which the binding signal is 64500 fluorescence intensity (a.u.).

“TGCACTGGGCTCCCATCTGAATGTCCTTATGCCAACCTCCCGGAGTCACCTAGTGCAG”: the binding signal is 8520 fluorescence intensity (a.u.).

Consider “CAACCTCTTGCTAACTTTCCTTTGAGTCTATCTCTCTCATCGGAGTCACCTAGTGCAG”, for which the binding signal was 10700 fluorescence intensity (a.u.).

Regarding “TTAGGTCGGGTTTTTCCCGTTTCTCGTTTCTATGGCGATGCGGAGTCACCTAGTGCAG”, the binding signal was 8750 fluorescence intensity (a.u.).

Regarding “GGTGCTTGTTTAATCAAAGCTTGCTATTTGGTACTTTTTTCGGAGTCACCTAGTGCAG”, the binding signal is 8940 fluorescence intensity (a.u.).

With “ACTTGTCCTTGATCCTGCCCCACTTCGGATTGTCAATCGACGGAGTCACCTAGTGCAG”, the binding signal is 8730 fluorescence intensity (a.u.).

Regarding “CGAAATGGGAGGCGGGGTTTAGGGTTTCCGGCGGGGAGGGCGGAGTCACCTAGTGCAG”, the binding signal is 25200 fluorescence intensity (a.u.).

Turning to “CTCTCGACCACTTCCATTCCTTCCCGGGCTCGCCGCGCCGCGGAGTCACCTAGTGCAG”, the binding signal was 9780 fluorescence intensity (a.u.).
